Experimental data reported in PubChem BioAssay (Tox21).
Inconclusive results are not listed. Where a call stands in place of a potency, no number is given. The source made the active and inactive calls. The call rests on the fitted dose curve; in most records, active means well fitted activation curve with a large enough effect in the signal ratio in the repeat runs (not every such curve was filed as active); inconclusive means weak or mixed curves, or effect the other way; inactive means no such curve, though single readings can be large or run the other way; the % refers to the signal ratio.
Potency means the concentration at half of the fitted maximal effect.

These compounds were tested against Peroxisome proliferator-activated receptor gamma (Homo sapiens) (UniProt P37231) (assay: qHTS assay to identify small molecule agonists of the peroxisome proliferator-activated receptor gamma (PPARg) signaling pathway (AID 743094)). Details: HEK293H PPARg-UAS-bla, beta-lactamase FRET ratio, 17 h; series mostly up to 57 µM.
Chain of Peroxisome proliferator-activated receptor gamma (Homo sapiens) (P37231 whole entry, looked up): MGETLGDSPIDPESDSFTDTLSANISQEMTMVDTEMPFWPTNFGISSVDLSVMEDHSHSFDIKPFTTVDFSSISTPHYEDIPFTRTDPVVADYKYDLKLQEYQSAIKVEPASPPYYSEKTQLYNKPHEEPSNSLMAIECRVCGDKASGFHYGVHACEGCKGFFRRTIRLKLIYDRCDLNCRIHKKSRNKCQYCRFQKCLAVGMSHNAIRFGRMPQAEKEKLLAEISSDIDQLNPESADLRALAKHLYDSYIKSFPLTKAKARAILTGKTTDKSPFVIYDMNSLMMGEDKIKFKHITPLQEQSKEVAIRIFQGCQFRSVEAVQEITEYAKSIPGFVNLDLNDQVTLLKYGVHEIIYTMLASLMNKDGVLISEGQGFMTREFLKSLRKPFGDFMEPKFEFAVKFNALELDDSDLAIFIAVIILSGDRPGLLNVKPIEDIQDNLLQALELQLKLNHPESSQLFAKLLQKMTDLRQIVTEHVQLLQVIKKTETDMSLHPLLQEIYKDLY
Summary of the method: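 GeneBLAzer PPARg UAS-bla HEK293H cells were plated, rested 5 h, then exposed to compounds for 17 h at 37C. Beta-lactamase activity was read by LiveBLAzer B/G FRET substrate fluorescence after 1 h at room temperature.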
In the case of CC(C)c1ccc2c(C(C)C)cc(C(C)C)c(S(=O)(=O)O)c2c1, the Potency was “inactive”. With Cc1cc(C)c(S(=O)(=O)O)cc1N=Nc1cc(S(=O)(=O)O)c2ccccc2c1O the Potency was “inactive”. In the case of OCCC1CCCCN1 (configuration not stated), the Potency was “inactive”. In the case of CC1(C)CCC(C)(C)c2cc(NC(=O)c3ccc(C(=O)O)cc3)ccc21, the Potency was “inactive”. For CC(=O)N(O)CCCCCNC(=O)CCC(=O)N(O)CCCCCNC(=O)CCC(=O)N(O)CCCCCN, the Potency was “inactive”. In the case of Cl/C(=C\n1cncn1)c1ccc(Cl)cc1Cl, the Potency was “inactive”. With CC(C)CC=O the Potency was “inactive”. With CCCCCCCCCO the Potency was “inactive”. For CN(C)CCCOc1nn(Cc2ccccc2)c2ccccc12, the Potency was “inactive”. With FC(F)(F)C(F)(F)C(F)(F)C(F)(F)C(F)(F)C(F)(F)CCI the Potency was “inactive”. With CN1CCC(=C2c3ccccc3C=Cc3ccccc32)CC1 the Potency was “inactive”. O=C(Cl)c1c(Cl)cccc1Cl was tested, and the Potency was “inactive”. With CC(=O)O[C@@H]1C(=O)O[C@@H]2[C@H]1OC(=O)[C@@H]2OC(C)=O the Potency was “inactive”. In the case of CC1=CCC(C(C)C)C=C1 (configuration not stated), the Potency was “inactive”. For C#CCOC(=O)[C@@H](C)Oc1ccc(Oc2ncc(Cl)cc2F)cc1, the Potency was “inactive”. In the case of CCCCCCOC(=O)CCC, the Potency was “inactive”. In the case of O=C(CCN1CCN2CCCC2C1)N1c2ccccc2Sc2ccc(Cl)cc21 (configuration not stated), the Potency was “inactive”. In the case of CCN(CC)CCc1nc(-c2ccccc2)no1, the Potency was “inactive”. In the case of COCCO, the Potency was “inactive”. CCCCCOC(=O)COc1cc(N2C(=O)C3=C(CCCC3)C2=O)c(F)cc1Cl was tested, and the Potency was “inactive”. For Nc1ccc(C(=O)Nc2ccccc2N)cc1, the Potency was 9.52 µM (active). C[C@H](CCC(=O)O)[C@H]1CC[C@H]2[C@@H]3[C@H](O)C[C@@H]4C[C@H](O)CC[C@]4(C)[C@H]3CC[C@]12C was tested, and the Potency was “inactive”.
